Measurements: PubChem BioAssay (NCI)
This is part of a sample that, as a whole, favours compounds with a hit. Of some 83,000 tested, about 20% had one in any assay.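 Results are percent growth after 48 hours of single-concentration exposure. 100 means growth as in untreated cells, lower positive values show inhibition; negative values down to -100 show cell death.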 Values without a mark were called inactive. Calls of active or inactive are those of the source. How the source made its calls: active means growth percent below 10; inactive means the rest.

Tested on: IGROV1 ovarian
Experiment: NCI-60 one-dose screen, 48 h (100 = growth as untreated, 0 = no growth, -100 = all killed)
Details: 10 µM unless noted

**Q.** For `CCOC(=O)C1=C(C)NC(C)=C(C(=O)OCC)C1(C)C`, which growth is on record?
**A.** 131%

**Q.** For `Cc1[nH]c2ccc(F)cc2c1CCNC(=O)C1CCN(C(=O)c2ccccc2)C1` (centres undefined), which growth is on record?
**A.** 90.4% [25 µM]

**Q.** `COc1ccc(C(=O)N2NC(=O)/C(=C/c3ccc(Br)cc3)N=C2c2ccccc2)cc1` was tested. Which growth did it give?
**A.** 92.5%

**Q.** How did the growth turn out when `Cc1ccc(-c2cc3nc(-c4ccccc4)nc(C(Cl)Cl)n3n2)cc1` was run?
**A.** 46%

**Q.** `O=C(Nc1cccc(-n2cc(-c3ccncc3)c(-c3ccc(Cl)c(O)c3)n2)c1)Nc1cccc(C(F)(F)F)c1` was tested. Which growth did it give?
**A.** 28.6%

**Q.** For `COC(OC)c1ccccc1`, which growth is on record?
**A.** 101%

**Q.** How did the growth turn out when `COc1ccc(NC(=O)c2c(Nc3ccc(OC)cc3OC)n[nH]c2N)c(OC)c1` was run?
**A.** 93.7%

**Q.** With `CC(C)(C)n1cc(-c2ccnc(NCCCNS(=O)(=O)c3ccc(F)cc3)c2)c(-c2cccc(O)c2)n1` as the molecule, how does the growth read?
**A.** 51.1%

**Q.** Which growth does the source give for `O=C(C1=Cc2cc3ccccc3n2Cc2cnnn21)c1ccccc1` here?
**A.** 44.6%

**Q.** With `N=C(N)c1ccc(-c2ccc(-c3cncc4ccccc34)s2)cc1F` as the molecule, how does the growth read?
**A.** -87.5% (active)

**Q.** `c1cc(C2=N[C@@H]3c4ccccc4C[C@@H]3O2)nc(C2=N[C@@H]3c4ccccc4C[C@@H]3O2)c1` was tested. Which growth did it give?
**A.** 104%

**Q.** For `CN(C)c1oc(C2OC2c2ccccc2)nc1C#N` (centres undefined), which growth is on record?
**A.** 90.6%

**Q.** How did the growth turn out when `COc1cccc(-c2cc3c(O)cc(C#N)cc3[nH]2)c1` was run?
**A.** 103%

**Q.** `c1ccc(-c2nc(N3CCNCC3)c3nc(-c4ccccc4)oc3n2)cc1` was tested. Which growth did it give?
**A.** -83.6% (active)

**Q.** For `CN(C[C@H]1Cc2c(cccc2N2CCN(Cc3ccccn3)CC2)CN1)[C@H]1CCCc2cccnc21`, which growth is on record?
**A.** 49.2%

**Q.** `COc1ccc(-n2c(=O)sc3c(Cl)nc(C)nc32)c(OC)c1` was tested. Which growth did it give?
**A.** 28.8%

**Q.** With `O=C(Nc1ccc(Cl)c(Cl)c1)NS(=O)(=O)c1cnccc1Oc1ccc(F)cc1` as the molecule, how does the growth read?
**A.** 71.7%

**Q.** `S=C(S)NCCc1c[nH]c2ccccc12` was tested. Which growth did it give?
**A.** 81.9%

**Q.** For `COc1ccc(Nc2[nH]n3c(=O)cc(-c4ccccc4)nc3c2C(=O)Nc2ccc(C)cc2)c(OC)c1`, which growth is on record?
**A.** 102%

**Q.** With `COc1ccc(-n2c(=S)sc3c(Cl)nc(C)nc32)c(OC)c1` as the molecule, how does the growth read?
**A.** -17.3% (active)

**Q.** With `COc1ccc(-c2ccc(C)n2-c2ccc(-c3nc4ccccc4s3)cc2)cc1` as the molecule, how does the growth read?
**A.** 92.8%

**Q.** For `COc1cc(/C(C#N)=C/c2ccc3c(c2OC)OCO3)cc2c1OCO2`, which growth is on record?
**A.** 37.7%

**Q.** Which growth does the source give for `Cc1ccc2ccccc2c1C[n+]1ccccc1` here?
**A.** 101%

**Q.** With `COc1ccc(-c2ccc(-c3ccc(-c4ccc(C(=N)N)cc4)s3)s2)cc1OC` as the molecule, how does the growth read?
**A.** 15.7%

**Q.** For `O=C(CSc1nc2ccccc2[nH]1)Nc1ccc(-c2nc3ccccc3s2)c(Cl)c1`, which growth is on record?
**A.** -52.3% (active)

**Q.** `O=c1ccn(-c2ncnc3nc[nH]c23)cc1` was tested. Which growth did it give?
**A.** 88%

**Q.** `CN(C[C@H]1Cc2c(cccc2N2CCN(c3ncccn3)CC2)CN1)[C@H]1CCCc2cccnc21` was tested. Which growth did it give?
**A.** 37.1%

**Q.** With `COc1ccc(Nc2nn3c(-c4ccccc4)cc(-c4ccccc4)nc3c2C(N)=O)c(OC)c1` as the molecule, how does the growth read?
**A.** 91.6%

**Q.** For `COc1cc(-c2nn(-c3cccc(NC(=O)Nc4cccc(C(F)(F)F)c4)c3)cc2-c2ccncc2)ccc1Cl`, which growth is on record?
**A.** 14%

**Q.** `COc1ccc(C2C=C(c3ccc(Cl)cc3)N=C3SC=C(C)N32)c(Br)c1` (centres undefined) was tested. Which growth did it give?
**A.** 46.1%

**Q.** With `O=C1C2(c3ccccc3)C(c3ccccc3)=C(c3ccccc3)C1(c1ccccc1)C1CC=CC12` (centres undefined) as the molecule, how does the growth read?
**A.** 86.9%

**Q.** `CC(=O)Oc1csc(N(C(C)=O)c2cccc(C(F)(F)F)c2)n1` was tested. Which growth did it give?
**A.** 98.4%

**Q.** With `COc1ccc(C2C=C(c3ccc(OC)c(OC)c3)N=C3SC=C(C)N32)c(Br)c1` (centres undefined) as the molecule, how does the growth read?
**A.** 105%

**Q.** How did the growth turn out when `CCC(=O)OC1=CN2C(=NC(c3ccc(N)cc3)=CC2c2cc(OC)c(OC)c(OC)c2)S1` (centres undefined) was run?
**A.** 65.4%

**Q.** With `C=C1CCC2C(C)(CO)C(O)CCC2(C)C1C/C=C1/C(=O)OCC1Oc1ccccc1C` (centres undefined) as the molecule, how does the growth read?
**A.** 73.7%

**Q.** `CCCCCCCC/C=C/CCCCCCCC1=NC(C)(C)CN1C(C)(C)CO` was tested. Which growth did it give?
**A.** 1.53% (active)

**Q.** With `CN(C)c1cccc2c(S(=O)(=O)/N=C(\N)Nc3nc4ccccc4s3)cccc12` as the molecule, how does the growth read?
**A.** 51.7%

**Q.** For `N/C(=N\S(=O)(=O)c1ccccc1)Nc1nc2ccccc2s1`, which growth is on record?
**A.** 90.8%

**Q.** Which growth does the source give for `COc1ccc(Nc2[nH]n3c(=O)cc(C)nc3c2C(N)=O)c(OC)c1` here?
**A.** 107%
